This is a sample that favours compounds with a hit; in the whole collection about 14% have one here.
HCMV inh: inhibitors of human cytomegalovirus; HFF cells, HCMV-luciferase reporter, 72 h; active compounds read low; activity change, negative = inhibition, % at 57.5 µM; actives 4.5% (n = 410,000); AID 1259415; in the data active = activity change below about -60%; inconclusive = no clear call, values can overlap the other calls; inactive = above about -39%
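Luciferase read-out from HCMV-luciferase-infected HFFs (MOI 1 PFU/cell) 72 h post infection at 37C; compounds added after 16 h cell attachment; activity normalized between buffer-only basal and Salinomycin (10uM) inhibitor controls.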
Pf growth 48h: P. falciparum growth inhibition at 48 hours (one generation). P. falciparum luciferase growth in erythrocytes, 48 h. Potency, µM (titrated, usually from 28.7 µM), for inactives: at the highest dose activity change, negative = inhibition, usual class: inhibitors. actives 5.9% (n = 310,000). AID 504832; also: potency is read from the fitted curve at half-maximal effect
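A one-generation exposure of luciferase-tagged malaria parasites in RPMI 1640/Albumax erythrocyte culture, 37 C and 5% CO2. Inhibition is inferred from decreased luminescence after adding detection reagent.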
Pf growth 96h: P. falciparum growth inhibition at 96 hour, primary screen for plastid delayed-death inhibitors; P. falciparum luciferase reporter growth, 96 h; Potency, µM (top dose mostly 28.7 µM), inactives show top-dose activity change, negative = inhibition, usual class: inhibitors; actives 6.9% (n = 320,000); AID 504834; also: potency is read from the fitted curve at half-maximal effect
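Readout is luminescence from an integrated firefly luciferase in P. falciparum. Red cells, 2% hematocrit and 0.05% parasitemia final, were cultured with compound through two parasite generations (96 hours) at 37 C, 5% CO2.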
Giardia FBPA inh: blocks Giardia fructose-bisphosphate aldolase activity. AID 2451. Potency, µM (series often up to 59.6 µM), for the others: at the top dose activity, negative = inhibition, usual class: inhibitors. actives 0.71% (n = 290,000). A8B2U2. purified Giardia FBPA; also: potency is read from the fitted curve at half-maximal effect; nearly all actives have a fitted effect of over 55% in size
Target sequence (A8B2U2 whole entry, looked up): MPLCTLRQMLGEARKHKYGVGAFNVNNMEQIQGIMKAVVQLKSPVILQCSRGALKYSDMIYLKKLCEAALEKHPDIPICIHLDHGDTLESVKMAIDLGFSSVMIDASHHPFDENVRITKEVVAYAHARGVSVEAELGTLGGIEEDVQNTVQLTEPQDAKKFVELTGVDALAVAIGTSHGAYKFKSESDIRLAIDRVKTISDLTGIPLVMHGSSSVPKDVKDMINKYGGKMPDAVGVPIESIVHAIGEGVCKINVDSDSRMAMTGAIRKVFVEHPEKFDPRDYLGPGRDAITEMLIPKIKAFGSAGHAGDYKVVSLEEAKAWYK
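40 nM FBPA preincubated 10 min at RT with compound (up to 57.5 uM final), then substrate plus GAPDH/TPI/NAD/arsenate coupling and diaphorase/resazurin added. Fluorescence read after 20 min at RT, 525/598 nm.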
Sm TGR inh: S. mansoni TGR enzyme inhibition; purified TGR, DTNB reduction, TNB absorbance 405 nm; Potency, µM (top dose mostly 114 µM), for the others: top-dose activity change, negative = inhibition, most hits filed as inhibitors; AID 485364; actives 3% (n = 360,000); Q962Y6; also: potency is read from the fitted curve at half-maximal effect; nearly all actives have a fitted effect of over 60% in size
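TGR 20 nM + NADPH 100 uM (dispensed conc.), cpd preinc 15 min RT; start with NADPH (500 uM addition) then DTNB (15 mM addition). Kinetic TNB absorbance, 405 nm filter. Four-parameter Hill fit across titration.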
Numbers without * were called inactive; ? = inconclusive; · = not tested or not shown; + = active, no number; [ ] = dose if it differs, or a comment. Unless noted, calls follow the shape of the dose curve; as a rule, active = well fitted curve in the direction sought with a large enough effect; inconclusive = small, poorly fitted or top-dose-only effect, or another doubt; inactive = no such curve, though single readings can be large; an effect the other way counts as inactive or inconclusive. % is scaled to controls: 0 for no effect and ±100 for the full control effect.

SMILES | HCMV inh | Pf growth 48h | Pf growth 96h | Giardia FBPA inh | Sm TGR inh
COc1ccc(CNCc2cccc(Oc3ccccc3)c2)cc1 | -27.2 | 73.1% | 3.7µM* | 14.6% | 0.5%
CCN1C[C@@H]2[C@@H]3C(=O)N(Cc4ccccc4)C(=O)[C@@H]3[C@](CC)(C1=O)N2C(=O)c1ccc(Cl)cc1 | -5.2 | · | · | · | ·
COc1ccc(C2=NN(C(=O)CCC(=O)O)C(c3ccc([N+](=O)[O-])cc3)C2)cc1 (stereo not drawn) | 2.8 | -17.6% | -21.4% | 2.0% | 0.0%
COc1cccc(CC(=O)N2CCc3nc(-c4ccccc4)c4c(c3C2)CO[C@@H](C)C4)c1 | · | · | · | 7.0%[12.9 µM] | ·
CC(C)Oc1ccc(CNC(=O)c2ccc(CS(=O)Cc3ccccc3Cl)o2)cc1 (stereo not drawn) | -15.9 | · | · | · | 44.7µM*
CCCCNC(=S)N(C)/N=C/c1c(F)cccc1F | -89.5* | -6.0% | -2.3% | 3.5% | -2.9%
N[C@@H](CSSC[C@H](N)C(=O)O)C(=O)O | · | · | · | -1.5% | ·
O=C(CCn1c(=S)oc2ccccc21)Nc1cccc(O)c1 | -33.1 | 4.4% | -22.0% | -20.2% | 0.4%
O=C(/C=C/c1ccccc1)N1CC2ON=C(c3c(F)cccc3Cl)C2C1 (stereo not drawn) | -8.2 | · | · | · | ·
CC(=O)Nc1ccc(-c2ccnc3c2CC(C(=O)NCCc2ccccc2)O3)cc1 (stereo not drawn) | 9.7 | · | · | · | ·
CCc1nc2ccc(C(=O)NCC3CCCCC3)cn2c1N(C)Cc1nccs1 | -34.6 | · | · | · | ·
CC(C)n1c(NCc2nc3ccccc3n2C)nc2ccccc21 | 131.9 | ? | · | 2.0% | -10.9%
O=[N+]([O-])c1cc(-c2n(-c3ccccn3)c3ccccc3[n+]2-c2ccccn2)ccc1Cl | -8.7 | ? | ? | -3.6% | -23.7%
CN(c1ccccc1)S(=O)(=O)c1cccc(C(=O)Nc2ccc3c(c2)CCC3)c1 | ? | ? | ? | -4.6% | -6.4%
COc1ccc(-c2nn3c(=O)cc(CN4CCN(C(=O)c5ccc(C(C)(C)C)cc5)CC4)nc3s2)cc1 | 8.4 | · | · | · | -0.6%
CN(C)C(=O)CN1C(=O)c2cccc3cccc1c23 | -3.1 | -8.7% | -14.5% | 3.2% | 6.5%
COc1ccc(-c2cn(-c3ccccc3)nc2C(=O)O)cc1OC | 0.7 | 1.4%[0.00184 µM] | 28.2% | -5.8% | -3.6%
Cc1ccc(-n2ncc(C(=O)Nc3ccc4c(c3)OCCO4)c2C2CCN(C(=O)OC(C)(C)C)CC2)cc1C | + | · | · | · | -0.9%
Cc1nn(CC(=O)Nc2ccc3c(c2)OCO3)c(C)c1Cl | 17.1 | 18.2% | ? | · | -14.6%
COCC(C)NC(=O)c1cc2cccc([N+](=O)[O-])c2[nH]1 (stereo not drawn) | 53.3 | 5.22µM* | ? | -9.0% | -14.2%
CCOc1cccc(-c2c(C(=O)N/N=C(\C)c3ccccn3)nnn2-c2nonc2N)c1 | -69.2* | ? | 3.7µM* | · | -4.8%
O=C(O)c1ccccc1N1C(=O)c2cccc3cccc(c23)C1=O | -14.8 | 15.2% | 8.28µM* | 5.0% | 3.4%
CCNC(=O)[C@@H]1[C@@H](CO)[C@@H]2Cn3c(cccc3=O)[C@@H]2N1Cc1cccc(F)c1 | 16.8 | · | · | · | ·
CCn1c(=S)sc2c(=O)n(CC(=O)Nc3ccc(Cl)cc3)c(C)nc21 | 3.0 | -22.7% | -11.7% | 7.4% | -23.0%
CCOC(=O)C1=CN(Cc2ccco2)S(=O)(=O)NC1c1cccc(OC)c1 (stereo not drawn) | -3.9 | · | · | · | ·
SMILES | HCMV inh | Pf growth 48h | Pf growth 96h | Giardia FBPA inh | Sm TGR inh
CCOc1cc2c(cc1OCC)-n1cccc1C(c1ccccc1O)NC2 (stereo not drawn) | 56.1 | 8.28µM* | 5.9% | -27.1% | 13.6%
COc1ccccc1OCC(=O)Sc1ccc(C)cc1 | 21.3 | 4.0% | 47.4% | -1.9% | 7.08µM*
Cc1ccc(OCc2nnc(SCC(=O)O)n2-c2ccccc2)cc1 | 18.6 | · | · | · | ·
CCC1CCCCN1CCCNC(=O)CNC(=O)c1nn(-c2ccc(OC)c(Cl)c2)c(=O)c2ccccc12 (stereo not drawn) | -7.2 | 5.22µM* | ? | -7.8% | 1.4%
CCOC(=O)C1=CCN(S(=O)(=O)c2cccc(Cl)c2)C1c1ccc(Cl)cc1 (stereo not drawn) | -19.6 | · | · | · | ·
CCOC(=O)c1nnn(-c2nonc2-n2cccc2)c1CCl | ? | ? | · | 17.2% | 8.91µM*
Cc1ccc(S(=O)(=O)N2CCCCC2)cc1NC(=O)Cn1ncc(Cl)c(Cl)c1=O | -96.7* | · | · | · | ·
Cc1ccc(-c2nnc(N3CCN(c4ccccn4)CC3)c3ccccc23)cc1 | -38.1 | 13.1µM* | -9.4% | 1.4% | 2.9%
COc1ccc(OC)c(NC(=O)CSc2ccc3nnc(-c4ccccn4)n3n2)c1 | -22.4 | ? | ? | 4.0% | -1.5%
C(=C\c1ccco1)/c1nc2ccccc2[nH]1 | ? | 18.2% | 0.0% | -21.6% | 3.16µM*
CC(C)(C)C1CCc2c(sc(NC(=O)c3ccccc3F)c2C(=O)NCc2ccco2)C1 (stereo not drawn) | -1.8 | · | · | · | -1.6%
Cc1ccc(/C(N)=N/OC(=O)c2ccc(C)cc2Cl)cc1 | -79.3* | -57.6% | 1.7% | -9.4% | -4.9%
CCOc1ccccc1CN1CCNC(=O)C1CC(=O)NCc1nc(C)cs1 (stereo not drawn) | 28.8 | 4.7% | 9.28µM* | · | ?
O=c1c(S(=O)(=O)c2ccccc2)cn(Cc2cccc(F)c2)c2cc(N3CCCC3)c(F)cc12 | -1.3 | · | · | · | -2.2%
CCOc1cc2c(cc1OCC)-n1cccc1C(c1ccc(F)c(OC)c1)NC2 (stereo not drawn) | 53.7 | 10.4µM* | -0.7% | -8.9% | 4.7%
Cn1c2ccccc2c2c(C(=O)NCC3CCCO3)cn(C3CCCC3)c(=O)c21 (stereo not drawn) | · | ? | 4.15µM* | -14.3% | -25.1%
Cc1ccc(-c2cc(-c3ccccc3)c(C#N)c(N)n2)o1 | ? | ? | 20.0% | ? | 3.55µM*
Cc1cc(C)c2c(N)c(C(=O)Nc3ccc([N+](=O)[O-])cc3)sc2n1 | 28.4 | 111.3% | 41.6% | -2.8% | 3.2%
COc1ccc(C(=O)/C(=C\c2ccco2)N2C=CC=CC2=C(C#N)C#N)cc1 | · | ? | ? | -1.5% | ?
Cc1ccc(-c2cc(-c3ccc(F)cc3)nc(N)c2C#N)o1 | 0.0 | -13.2% | · | ? | 5.62µM*
COc1cc(NC(=O)c2ccc(S(=O)(=O)N(C)c3ccccc3)cc2)cc(OC)c1 | -78.9* | · | · | · | ·

Bioassay records (PubChem)
